Holding throughout (experiment): DAPPL (digital affinity profiling via proximity ligation, sequencing); 10 mM Tris-HCl pH 7.5, 50 mM NaCl, 1 mM DTT, 4% glycerol, room temperature, 30 min; GST-TFs on glutathione beads, 16-mer random dsDNA library, 0.1% formaldehyde crosslink after washing; high values mean tight binding
Common to all, as to conditions: protein: recombinant; tags: N-terminal GST; dsDNA, one strand shown

One assay has as its target T1, ERF (Homo sapiens, UniProt P50548 1-548).
T1 sequence: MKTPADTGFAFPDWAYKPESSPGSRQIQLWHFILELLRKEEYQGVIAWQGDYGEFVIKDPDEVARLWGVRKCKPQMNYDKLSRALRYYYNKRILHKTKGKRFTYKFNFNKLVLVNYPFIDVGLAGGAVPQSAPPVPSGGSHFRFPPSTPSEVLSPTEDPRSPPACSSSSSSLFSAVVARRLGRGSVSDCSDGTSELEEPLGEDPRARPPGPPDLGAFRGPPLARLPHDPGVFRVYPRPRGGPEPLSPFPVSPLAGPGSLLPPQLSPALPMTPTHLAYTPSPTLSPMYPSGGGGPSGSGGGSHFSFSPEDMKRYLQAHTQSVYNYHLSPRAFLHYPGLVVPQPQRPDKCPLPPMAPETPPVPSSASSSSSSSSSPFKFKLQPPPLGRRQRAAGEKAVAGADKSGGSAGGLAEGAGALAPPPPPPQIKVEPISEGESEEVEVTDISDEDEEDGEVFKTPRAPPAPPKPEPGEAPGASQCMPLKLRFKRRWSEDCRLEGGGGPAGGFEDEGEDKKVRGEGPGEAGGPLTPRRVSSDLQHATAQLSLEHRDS
The procedure, abridged:
(§1)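 Binding signal is each hexamer's read frequency for a factor divided by its frequency in the tag-only sample. The factors were GST-fused human transcription factors from yeast, captured on glutathione beads, DNA-barcoded and pooled with that sample. Pools were incubated with 200 nmole of a random double-stranded 16-mer DNA library in Tris/NaCl/DTT/glycerol buffer at room temperature for 30 min, then washed, crosslinked with 0.1% formaldehyde, proximity-ligated with BsaI/T4 ligase (1 h, 37 °C), PCR-amplified and sequenced on an Illumina NextSeq500.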

Another assay has as its target T2, ETV3L (Homo sapiens, UniProt Q6ZN32 1-361).
T2 sequence: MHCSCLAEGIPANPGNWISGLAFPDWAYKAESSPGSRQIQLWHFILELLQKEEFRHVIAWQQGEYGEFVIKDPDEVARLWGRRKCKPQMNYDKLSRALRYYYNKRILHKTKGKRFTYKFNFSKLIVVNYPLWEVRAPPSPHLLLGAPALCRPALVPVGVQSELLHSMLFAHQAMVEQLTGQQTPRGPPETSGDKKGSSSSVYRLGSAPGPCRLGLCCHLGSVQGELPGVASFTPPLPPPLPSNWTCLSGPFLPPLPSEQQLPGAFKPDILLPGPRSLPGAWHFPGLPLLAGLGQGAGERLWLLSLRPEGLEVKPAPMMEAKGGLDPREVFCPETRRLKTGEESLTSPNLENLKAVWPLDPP
A digest of the protocol: as §1

The target in another assay is T3, ETS2 (Homo sapiens, UniProt P15036 1-469).
T3 sequence: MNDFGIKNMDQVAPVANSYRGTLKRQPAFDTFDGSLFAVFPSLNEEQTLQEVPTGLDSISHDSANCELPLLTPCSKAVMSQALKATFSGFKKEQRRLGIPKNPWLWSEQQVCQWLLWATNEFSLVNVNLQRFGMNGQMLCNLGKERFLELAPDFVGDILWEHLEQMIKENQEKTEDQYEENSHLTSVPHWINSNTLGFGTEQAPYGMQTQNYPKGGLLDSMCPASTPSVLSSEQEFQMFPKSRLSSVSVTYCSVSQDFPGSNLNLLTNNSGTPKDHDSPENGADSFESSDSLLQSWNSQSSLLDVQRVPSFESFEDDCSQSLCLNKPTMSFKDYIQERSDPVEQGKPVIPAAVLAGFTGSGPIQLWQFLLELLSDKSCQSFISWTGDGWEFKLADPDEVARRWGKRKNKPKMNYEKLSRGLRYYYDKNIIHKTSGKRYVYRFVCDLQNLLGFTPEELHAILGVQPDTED
The procedure, abridged:
as §1

The target in another assay is T4, SPDEF (Homo sapiens, UniProt O95238 1-335).
T4 sequence: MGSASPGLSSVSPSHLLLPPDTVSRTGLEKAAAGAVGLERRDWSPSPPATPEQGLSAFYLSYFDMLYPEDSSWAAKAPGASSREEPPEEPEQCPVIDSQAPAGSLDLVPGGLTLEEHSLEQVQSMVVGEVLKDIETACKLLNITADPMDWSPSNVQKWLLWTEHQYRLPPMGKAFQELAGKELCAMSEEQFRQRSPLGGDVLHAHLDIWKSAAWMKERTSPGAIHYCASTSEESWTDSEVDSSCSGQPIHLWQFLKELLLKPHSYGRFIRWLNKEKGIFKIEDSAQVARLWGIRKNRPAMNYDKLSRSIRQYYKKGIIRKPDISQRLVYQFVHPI
A digest of the protocol: as §1

A further assay addresses T5, ETV7 (Homo sapiens, UniProt Q9Y603 1-341).
T5 sequence: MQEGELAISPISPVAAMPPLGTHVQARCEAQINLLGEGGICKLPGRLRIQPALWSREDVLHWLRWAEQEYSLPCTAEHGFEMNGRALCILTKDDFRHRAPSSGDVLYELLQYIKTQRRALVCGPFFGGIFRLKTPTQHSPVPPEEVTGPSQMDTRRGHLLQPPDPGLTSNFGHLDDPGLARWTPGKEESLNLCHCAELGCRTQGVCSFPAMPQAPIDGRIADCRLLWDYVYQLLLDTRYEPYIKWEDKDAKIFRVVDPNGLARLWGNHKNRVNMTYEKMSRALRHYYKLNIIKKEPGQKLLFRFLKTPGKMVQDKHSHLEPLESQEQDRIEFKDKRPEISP
The procedure, abridged: as §1

In a further assay the target is T6, ELF5 (Homo sapiens, UniProt Q9UKW6-2 1-255).
T6 sequence: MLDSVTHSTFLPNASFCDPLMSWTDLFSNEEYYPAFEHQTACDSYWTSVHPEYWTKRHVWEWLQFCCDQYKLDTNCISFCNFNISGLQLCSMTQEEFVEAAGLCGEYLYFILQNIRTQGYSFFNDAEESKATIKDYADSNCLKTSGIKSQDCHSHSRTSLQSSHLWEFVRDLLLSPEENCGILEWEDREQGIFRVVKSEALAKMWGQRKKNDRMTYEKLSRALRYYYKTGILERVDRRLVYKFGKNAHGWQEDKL
The procedure, abridged: as §1

Another assay concerns the target T7, ETV3 (Homo sapiens, UniProt P41162-2 1-143).
T7 sequence: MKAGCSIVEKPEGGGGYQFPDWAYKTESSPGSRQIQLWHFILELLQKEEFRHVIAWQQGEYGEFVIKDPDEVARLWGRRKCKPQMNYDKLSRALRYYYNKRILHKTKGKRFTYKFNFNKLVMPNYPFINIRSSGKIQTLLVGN
The procedure, abridged: as §1

Another assay has as its target ETV6 (Homo sapiens, UniProt P41212 1-452). A digest of the protocol: as §1

Chain of ETV6 (P41212 whole entry): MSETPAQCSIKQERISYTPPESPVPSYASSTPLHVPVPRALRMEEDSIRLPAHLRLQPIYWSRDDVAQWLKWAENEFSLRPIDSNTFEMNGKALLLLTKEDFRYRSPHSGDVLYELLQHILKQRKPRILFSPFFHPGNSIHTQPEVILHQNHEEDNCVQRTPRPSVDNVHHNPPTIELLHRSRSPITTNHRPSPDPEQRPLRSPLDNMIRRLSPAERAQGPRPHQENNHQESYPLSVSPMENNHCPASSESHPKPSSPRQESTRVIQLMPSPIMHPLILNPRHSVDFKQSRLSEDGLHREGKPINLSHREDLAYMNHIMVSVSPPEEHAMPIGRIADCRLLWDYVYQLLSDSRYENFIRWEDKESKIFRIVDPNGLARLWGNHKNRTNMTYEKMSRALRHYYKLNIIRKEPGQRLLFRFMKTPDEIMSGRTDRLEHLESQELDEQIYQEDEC

For CTCATC, the binding signal was 1.44 fold enrichment (6-mer frequency, TF over GST control) with ERF; 1.5 fold enrichment (6-mer frequency, TF over GST control) in the assay with ETV3L; 1.32 fold enrichment (6-mer frequency, TF over GST control) with ETS2; 1.39 fold enrichment (6-mer frequency, TF over GST control) with SPDEF; 1.23 fold enrichment (6-mer frequency, TF over GST control) with ETV7; 1.44 fold enrichment (6-mer frequency, TF over GST control) with ELF5. Also, the binding signal with ETV3 was 1.48 fold enrichment (6-mer frequency, TF over GST control); with ETV6, 1.37 fold enrichment (6-mer frequency, TF over GST control).

Regarding CACCCT, the binding signal with ERF was 1.09 fold enrichment (6-mer frequency, TF over GST control); with ETV3L, 1.26 fold enrichment (6-mer frequency, TF over GST control); with ETS2, 1.09 fold enrichment (6-mer frequency, TF over GST control); in the assay with SPDEF it was 1.13 fold enrichment (6-mer frequency, TF over GST control); with ETV7, 1.04 fold enrichment (6-mer frequency, TF over GST control); in the assay with ELF5 it was 1.11 fold enrichment (6-mer frequency, TF over GST control). Moreover, the binding signal with ETV3 was 1.24 fold enrichment (6-mer frequency, TF over GST control); with ETV6, 1.05 fold enrichment (6-mer frequency, TF over GST control).

Take TCCCGA: the binding signal with ERF was 1.34 fold enrichment (6-mer frequency, TF over GST control); in the assay with ETV3L it was 1.21 fold enrichment (6-mer frequency, TF over GST control); with ETS2, 1.29 fold enrichment (6-mer frequency, TF over GST control); in the assay with SPDEF, 1.37 fold enrichment (6-mer frequency, TF over GST control); in the assay with ETV7, 1.35 fold enrichment (6-mer frequency, TF over GST control); with ELF5 it was 1.52 fold enrichment (6-mer frequency, TF over GST control). Also, the binding signal in the assay with ETV3 was 1.26 fold enrichment (6-mer frequency, TF over GST control); with ETV6, 1.22 fold enrichment (6-mer frequency, TF over GST control).

For TGACAT, the binding signal was 1.21 fold enrichment (6-mer frequency, TF over GST control) with ERF; 1.28 fold enrichment (6-mer frequency, TF over GST control) in the assay with ETV3L; 1.3 fold enrichment (6-mer frequency, TF over GST control) with ETS2; 1.25 fold enrichment (6-mer frequency, TF over GST control) in the assay with SPDEF; 1.25 fold enrichment (6-mer frequency, TF over GST control) with ETV7; 1.22 fold enrichment (6-mer frequency, TF over GST control) with ELF5. In addition, the binding signal in the assay with ETV3 was 1.26 fold enrichment (6-mer frequency, TF over GST control); with ETV6, 1.37 fold enrichment (6-mer frequency, TF over GST control).

Consider TCCTGA, for which the binding signal with ERF was 1.26 fold enrichment (6-mer frequency, TF over GST control); in the assay with ETV3L it was 1.43 fold enrichment (6-mer frequency, TF over GST control); with ETS2, 1.59 fold enrichment (6-mer frequency, TF over GST control); with SPDEF it was 1.69 fold enrichment (6-mer frequency, TF over GST control); with ETV7, 1.32 fold enrichment (6-mer frequency, TF over GST control); with ELF5, 1.92 fold enrichment (6-mer frequency, TF over GST control). Moreover, the binding signal with ETV3 was 1.71 fold enrichment (6-mer frequency, TF over GST control); in the assay with ETV6, 1.51 fold enrichment (6-mer frequency, TF over GST control).

For GTATAA, the binding signal was 1.13 fold enrichment (6-mer frequency, TF over GST control) with ERF; 1.14 fold enrichment (6-mer frequency, TF over GST control) in the assay with ETV3L; 1.08 fold enrichment (6-mer frequency, TF over GST control) in the assay with ETS2; 1.07 fold enrichment (6-mer frequency, TF over GST control) in the assay with SPDEF; 1.11 fold enrichment (6-mer frequency, TF over GST control) in the assay with ETV7; 1.11 fold enrichment (6-mer frequency, TF over GST control) in the assay with ELF5. Further, the binding signal with ETV3 is 1.08 fold enrichment (6-mer frequency, TF over GST control); with ETV6, 1.08 fold enrichment (6-mer frequency, TF over GST control).

These data come from publication PMC7862700, “An all-to-all approach to the identification of sequence-specific readers for epigenetic DNA modifications on cytosine”.
